The source made the active and inactive calls. The calls were made as follows: active = hit-call score of the fitted dose curve at least 0.9, where 1 is the maximum; inactive = score below 0.9.
How the values were obtained:
Conditions in all cases: mRNA level, 48 h; actives raise or lower the signal
[1] = read-out: Lipase C (LIPC), LIPC (gene 3990); assay: LTEA_HepaRG_LIPC: Life Technologies and Expression Analysis (LTEA) Assay for Lipase C (LIPC) using HepaRG (AID 2283514)
Outline: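 LIPC expression was quantified by qRT-PCR against three housekeeping genes (ACTB, GAPDH, POLR2A). Differentiated human HepaRG cells received eight half-log doses (top 100 uM, 0.5% DMSO) in duplicate for 48 h; fitting bidirectional relative to DMSO.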

[2] = read-out: Lipoprotein lipase (LPL), LPL (gene 4023); assay: LTEA_HepaRG_LPL: Life Technologies and Expression Analysis (LTEA) Assay for Lipoprotein lipase (LPL) using HepaRG (AID 2283515)
Outline: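 LPL transcript levels quantified by TaqMan qRT-PCR against three housekeeping genes after 48 h chemical treatment of HepaRG cells. Eight-point half-log series from 100 uM in 0.5% DMSO, tested in duplicate; bidirectional fitting versus vehicle.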

[3] = read-out: MicroRNA 122 (MIR122), gene 406906; assay: LTEA_HepaRG_MIR122: Life Technologies and Expression Analysis (LTEA) Assay for MicroRNA 122 (MIR122) using HepaRG (AID 2283516); also: the transcript read is the microRNA miR-122
Outline: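 qRT-PCR read-out (TaqMan, Fluidigm array), normalized to three housekeeping genes; HepaRG cells dosed 48 h at 8 concentrations up to 100 uM in 0.5% DMSO, duplicate; gain or loss fitted against DMSO baseline.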

[4] = read-out: matrix metalloproteinase-10 (MMP10), MMP10 (gene 4319); assay: LTEA_HepaRG_MMP10: Life Technologies and Expression Analysis (LTEA) Assay for matrix metalloproteinase-10 (MMP10) using HepaRG (AID 2283517)
Outline: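 Expression measured by TaqMan qRT-PCR with ACTB/GAPDH/POLR2A normalisation after 48 h chemical exposure of HepaRG cells. Eight half-log concentrations, top 100 uM, 0.5% DMSO vehicle, duplicates; gain or loss fitted against vehicle.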

[5] = read-out: matrix metalloproteinase-3 (MMP3), MMP3 (gene 4314); assay: LTEA_HepaRG_MMP3: Life Technologies and Expression Analysis (LTEA) Assay for matrix metalloproteinase-3 (MMP3) using HepaRG (AID 2283519)
Outline: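 Fluidigm-based TaqMan qRT-PCR, normalized to ACTB, GAPDH and POLR2A and fitted bidirectionally versus 0.5% DMSO, measured transcript levels. Treatment: duplicate 48 h exposures of HepaRG cells, ~100,000/well, to eight half-log concentrations topping at 100 uM.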

[6] = read-out: Paternally Expressed 10 (PEG10), PEG10 (gene 23089); assay: LTEA_HepaRG_PEG10: Life Technologies and Expression Analysis (LTEA) Assay for Paternally Expressed 10 (PEG10) using HepaRG (AID 2283520);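 also: PEG10 transcript by qRT-PCR normalised to ACTB GAPDH and POLR2A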
Outline: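 qRT-PCR read-out: PEG10 mRNA normalised to three housekeeping genes, fitted bidirectionally against 0.5% DMSO vehicle. HepaRG cells received test chemicals for 48 h in serum-free induction medium, 8 points, top 100 uM, half-log steps.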

[7] = read-out: Nuclear factor NF-kappa-B p105 subunit (Homo sapiens) (UniProt P19838); assay: LTEA_HepaRG_NFKB1: Life Technologies and Expression Analysis (LTEA) Assay for Nuclear Factor Kappa B Subunit 1 (NFKB1) using HepaRG (AID 2283521)
Outline: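 Differentiated human HepaRG cells in serum-free induction medium with 0.5% DMSO were exposed for 48 h to eight half-log concentrations, top 100 uM, in duplicate. NFKB1 mRNA measured by Fluidigm TaqMan qRT-PCR, normalised to ACTB, GAPDH and POLR2A; bidirectional fit versus DMSO.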

[8] = read-out: Protein phosphatase 2A (PPP2R4), PTPA (gene 5524); assay: LTEA_HepaRG_PPP2R4: Life Technologies and Expression Analysis (LTEA) Assay for Protein phosphatase 2A (PPP2R4) using HepaRG (AID 2283522)
Outline: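 HepaRG, 48 h exposure, 8-pt half-log series from 100 uM, 0.5% DMSO vehicle, duplicates. Readout: PPP2R4 mRNA, Fluidigm qRT-PCR, housekeeping-normalized. Bidirectional curve fit vs DMSO baseline.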

[9] = read-out: Phosphatase and tensin (PTEN), PTEN (gene 5728); assay: LTEA_HepaRG_PTEN: Life Technologies and Expression Analysis (LTEA) Assay for Phosphatase and tensin (PTEN) using HepaRG (AID 2283523)
Outline: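 Read-out: TaqMan qRT-PCR of PTEN transcript, normalized to three housekeeping genes, fitted in both directions against 0.5% DMSO. Differentiated human HepaRG cultures received chemicals for 48 h, eight-point half-log series topping at 100 uM.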

[10] = read-out: solute carrier (SLC22A1), SLC22A1 (gene 6580); assay: LTEA_HepaRG_SLC22A1: Life Technologies and Expression Analysis (LTEA) Assay for solute carrier (SLC22A1) using HepaRG (AID 2283524)
Outline: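 Transcript level of SLC22A1 quantified by qRT-PCR (normalized to three housekeeping genes) after 48 h chemical exposure of HepaRG cells, eight concentrations up to 100 µM, half-log steps, 0.5% DMSO vehicle. Gain or loss relative to DMSO fitted bidirectionally.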

[11] = read-out: Pyruvate Dehydrogenase Kinase 4 (PDK4), PDK4 (gene 5166); assay: LTEA_HepaRG_PDK4: Life Technologies and Expression Analysis (LTEA) Assay for Pyruvate Dehydrogenase Kinase 4 (PDK4) using HepaRG (AID 2283525)
Outline: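 Readout is qRT-PCR of PDK4 transcript, normalized to three housekeeping genes, with bidirectional fitting against 0.5% DMSO vehicle. Differentiated HepaRG cells were treated 48 h in serum-free induction medium, duplicate wells, eight-point half-log series topping at 100 uM.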

[12] = read-out: NAD(P)H dehydrogenase [quinone] 1 (NQO1), NQO1 (gene 1728); assay: LTEA_HepaRG_NQO1: Life Technologies and Expression Analysis (LTEA) Assay for NAD(P)H dehydrogenase [quinone] 1 (NQO1) using HepaRG (AID 2283526)
Outline: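 qRT-PCR read-out (Fluidigm TaqMan), normalized to three housekeeping genes, after 48 h chemical exposure of HepaRG cells. Concentrations: eight points, top 100 uM, half-log steps, 0.5% DMSO vehicle. Gain or loss of signal fitted relative to DMSO.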

[13] = read-out: Nuclear factor erythroid 2-related factor 2 (Homo sapiens) (UniProt Q16236); assay: LTEA_HepaRG_NFE2L2: Life Technologies and Expression Analysis (LTEA) Assay for Nuclear factor erythroid 2-related factor 2 (NFE2L2) Transcription Factor using HepaRG (AID 2283527)
Outline: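 NFE2L2 transcript level was read by qRT-PCR (housekeeping ACTB/GAPDH/POLR2A normalisation) after 48 h chemical treatment of HepaRG in serum-free induction medium. Duplicate 8-point half-log curves, top 100 uM, 0.5% DMSO vehicle; up- or down-regulation fitted against vehicle.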

[14] = read-out: succinate dehydrogenase complex iron sulfur subunit B (SDHB), SDHB (gene 6390); assay: LTEA_HepaRG_SDHB: Life Technologies and Expression Analysis (LTEA) Assay for succinate dehydrogenase complex iron sulfur subunit B (SDHB) using HepaRG (AID 2283528)
Outline: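 HepaRG cells (~100,000/well, plated 48 h) exposed in duplicate for 48 h in serum-free induction medium to 8-point half-log series from 100 uM in 0.5% DMSO; mRNA by qRT-PCR normalised to ACTB, GAPDH, POLR2A; bidirectional fit versus DMSO.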

[15] = read-out: Signal transducer and activator of transcription 3 (Homo sapiens) (UniProt P40763); assay: LTEA_HepaRG_STAT3: Life Technologies and Expression Analysis (LTEA) Assay for Signal transducer and activator of transcription (STAT3) using HepaRG (AID 2283529)
Outline: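 STAT3 transcript quantified by qRT-PCR against three housekeeping genes (ACTB, GAPDH, POLR2A), fitted both directions relative to DMSO. HepaRG cultures exposed 48 h to eight half-log concentrations, top 100 uM, 0.5% DMSO, serum-free induction medium.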

[16] = read-out: solute carrier (SLCO1B1), SLCO1B1 (gene 10599); assay: LTEA_HepaRG_SLCO1B1: Life Technologies and Expression Analysis (LTEA) Assay for solute carrier (SLCO1B1) using HepaRG (AID 2283530)
Outline: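 HepaRG, serum-free induction medium, 48 h dosing, 8-pt half-log from 100 uM, 0.5% DMSO vehicle, duplicates. Readout: SLCO1B1 mRNA, qRT-PCR, ACTB/GAPDH/POLR2A normalization; up or down fit vs DMSO.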

[17] = read-out: sulfotransferase 2A1 (SULT2A1), SULT2A1 (gene 6822); assay: LTEA_HepaRG_SULT2A1: Life Technologies and Expression Analysis (LTEA) Assay for sulfotransferase 2A1 (SULT2A1) using HepaRG (AID 2283531)
Outline: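 Transcript levels of SULT2A1, quantified by qRT-PCR and normalized to three housekeeping genes, serve as the readout. Human HepaRG cultures receive test chemicals for 48 h at up to 100 uM in half-log steps, with 0.5% DMSO vehicle.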

[18] = read-out: Transforming Growth Factor (TGFA), TGFA (gene 7039); assay: LTEA_HepaRG_TGFA: Life Technologies and Expression Analysis (LTEA) Assay for Transforming Growth Factor (TGFA) using HepaRG (AID 2283532)
Outline: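 TGFA transcript quantified by qRT-PCR (Fluidigm arrays) against three housekeeping genes, after 48 hours chemical treatment of HepaRG cells. Top concentration 100 uM with half-log dilutions, 8 points, duplicates, 0.5% DMSO.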

[19] = read-out: Transforming Growth Factor (TGFB1), TGFB1 (gene 7040); assay: LTEA_HepaRG_TGFB1: Life Technologies and Expression Analysis (LTEA) Assay for Transforming Growth Factor (TGFB1) Transporter using HepaRG (AID 2283533)
Outline: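 HepaRG, 48 h post-plating, switched to serum-free induction medium; chemicals 100 uM top, half-log, 8 pts, 0.5% DMSO, dup; 48 h exposure; RNA → Fluidigm TaqMan qRT-PCR; norm ACTB/GAPDH/POLR2A; bidirectional fit vs DMSO.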

Measured: AC50

Chain of Signal transducer and activator of transcription 3 (Homo sapiens) (P40763 whole entry, looked up): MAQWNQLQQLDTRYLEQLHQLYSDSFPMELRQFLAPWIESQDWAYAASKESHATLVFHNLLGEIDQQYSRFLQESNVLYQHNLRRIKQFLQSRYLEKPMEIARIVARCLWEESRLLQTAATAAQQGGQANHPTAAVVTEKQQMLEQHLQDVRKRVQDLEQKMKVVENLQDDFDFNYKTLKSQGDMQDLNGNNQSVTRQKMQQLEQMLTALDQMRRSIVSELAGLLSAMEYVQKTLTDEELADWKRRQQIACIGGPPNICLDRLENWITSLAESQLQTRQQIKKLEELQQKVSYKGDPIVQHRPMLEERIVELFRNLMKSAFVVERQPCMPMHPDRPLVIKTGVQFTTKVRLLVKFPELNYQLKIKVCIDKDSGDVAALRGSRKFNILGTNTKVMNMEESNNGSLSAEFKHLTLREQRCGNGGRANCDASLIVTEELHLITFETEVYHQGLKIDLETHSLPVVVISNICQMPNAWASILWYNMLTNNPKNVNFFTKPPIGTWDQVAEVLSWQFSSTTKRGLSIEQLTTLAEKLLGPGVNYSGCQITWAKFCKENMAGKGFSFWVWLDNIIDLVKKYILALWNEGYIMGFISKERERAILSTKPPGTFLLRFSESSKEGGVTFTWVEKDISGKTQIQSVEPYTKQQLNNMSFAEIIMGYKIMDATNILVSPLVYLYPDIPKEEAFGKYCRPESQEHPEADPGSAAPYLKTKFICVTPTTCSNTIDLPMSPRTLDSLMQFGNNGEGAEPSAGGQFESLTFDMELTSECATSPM
Chain of Nuclear factor erythroid 2-related factor 2 (Homo sapiens) (Q16236 whole entry, looked up): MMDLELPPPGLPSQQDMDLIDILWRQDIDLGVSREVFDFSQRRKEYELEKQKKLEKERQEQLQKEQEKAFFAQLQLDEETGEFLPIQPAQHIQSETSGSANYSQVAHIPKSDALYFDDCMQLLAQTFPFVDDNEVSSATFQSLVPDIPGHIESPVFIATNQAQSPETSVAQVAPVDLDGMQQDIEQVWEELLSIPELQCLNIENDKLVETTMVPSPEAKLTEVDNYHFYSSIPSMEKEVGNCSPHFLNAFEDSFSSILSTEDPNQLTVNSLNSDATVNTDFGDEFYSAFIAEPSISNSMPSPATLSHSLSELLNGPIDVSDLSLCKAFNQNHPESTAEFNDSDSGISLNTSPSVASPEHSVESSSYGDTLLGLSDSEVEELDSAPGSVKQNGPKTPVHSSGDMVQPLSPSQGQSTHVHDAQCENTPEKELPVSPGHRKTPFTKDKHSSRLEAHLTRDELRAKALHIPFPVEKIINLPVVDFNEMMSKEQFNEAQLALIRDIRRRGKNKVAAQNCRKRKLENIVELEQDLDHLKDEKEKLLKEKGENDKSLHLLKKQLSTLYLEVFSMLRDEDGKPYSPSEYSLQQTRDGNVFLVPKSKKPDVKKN
Chain of Nuclear factor NF-kappa-B p105 subunit (Homo sapiens) (P19838 whole entry, looked up): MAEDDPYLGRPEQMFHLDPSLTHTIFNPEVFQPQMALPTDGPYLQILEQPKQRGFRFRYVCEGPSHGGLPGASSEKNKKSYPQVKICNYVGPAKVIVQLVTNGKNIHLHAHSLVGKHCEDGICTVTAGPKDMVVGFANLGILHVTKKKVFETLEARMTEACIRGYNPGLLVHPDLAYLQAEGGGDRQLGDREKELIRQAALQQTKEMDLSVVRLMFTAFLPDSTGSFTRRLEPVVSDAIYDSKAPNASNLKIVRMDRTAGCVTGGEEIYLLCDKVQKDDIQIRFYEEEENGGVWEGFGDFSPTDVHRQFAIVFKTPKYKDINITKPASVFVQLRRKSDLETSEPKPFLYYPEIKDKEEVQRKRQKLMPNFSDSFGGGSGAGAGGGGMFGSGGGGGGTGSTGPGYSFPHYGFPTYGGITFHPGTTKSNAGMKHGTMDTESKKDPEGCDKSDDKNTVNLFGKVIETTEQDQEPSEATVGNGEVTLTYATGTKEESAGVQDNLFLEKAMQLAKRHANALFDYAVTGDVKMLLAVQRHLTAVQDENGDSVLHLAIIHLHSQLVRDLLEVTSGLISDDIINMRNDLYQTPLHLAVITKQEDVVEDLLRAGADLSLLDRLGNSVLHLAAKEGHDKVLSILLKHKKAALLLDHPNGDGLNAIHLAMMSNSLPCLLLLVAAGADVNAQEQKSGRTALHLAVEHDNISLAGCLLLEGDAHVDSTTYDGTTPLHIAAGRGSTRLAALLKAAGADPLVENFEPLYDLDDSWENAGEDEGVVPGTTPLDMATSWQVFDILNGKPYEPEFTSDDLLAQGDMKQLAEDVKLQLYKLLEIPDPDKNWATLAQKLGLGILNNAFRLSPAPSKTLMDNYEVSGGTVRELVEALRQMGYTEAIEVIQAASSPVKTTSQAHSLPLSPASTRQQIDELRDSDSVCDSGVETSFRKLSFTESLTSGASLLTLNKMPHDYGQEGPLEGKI

CCCCCCCCCCCC[N+](C)(C)C
inactive: [7] | [8] | [9] | [12] | [14] | [15]
active: [1] 89.2 µM | [2] 82 µM | [3] 75 µM | [4] 82.4 µM | [5] 76.4 µM | [6] 33.8 µM | [10] 91 µM | [11] 75.6 µM | [13] 76.9 µM | [16] 88.1 µM | [17] 93.5 µM | [18] 77 µM | [19] 50 µM

Cc1c2ccccc2c(C)c2c1ccc1ccccc12
active: [1] 30.6 µM | [2] 82.5 µM | [3] 66 µM | [4] 79.5 µM | [5] 11.8 µM | [6] 28.5 µM | [10] 41.2 µM | [11] 56.6 µM | [13] 90.5 µM | [16] 59.5 µM | [17] 71.1 µM | [18] 63.3 µM
inactive: [12] | [14] | [15]

C[C@]12CC[C@@H]3c4ccc(O)cc4CC[C@H]3[C@@H]1CC[C@H]2O
inactive: [2] | [3] | [4] | [5] | [8] | [9] | [11] | [12] | [13] | [14] | [15] | [18]
active: [1] 81.9 µM | [6] 50 µM | [10] 71.1 µM | [16] 77.5 µM | [17] 6.71 µM

Reference: PubChem BioAssay (EPA / NIEHS)
